# Reference: PubChem BioAssay
# The source made the active and inactive calls. Unless noted, no rule for the calls is given here.
# Key:
# [1] = tested on: Wnt5a (protein binding on small-molecule microarray); assay: Wnt5a binders on small-molecule microarray, primary screen, biophysical, 635/667 nm fluorescence (AID 1142); details: 635 nm fluorescence, higher = more signal;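 also: fluorescence read at 667 nm with signal to noise per printed feature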
# [2] = cell viability in Huh7 cells, primary screen, cytotoxicity control for HCV replication inhibitor project, CellTiter-Glo luminescence, basal, 48 h (AID 1143); details: Huh7 HCV replicon, higher = more signal, called active from +8 up or from −8 down;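 also: Huh7 hepatoma cells carrying a hepatitis C replication reporter with no stimulus; test concentration not given here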
# [3] = P. aeruginosa biofilm formation inhibitors, primary screen, PAO1 strain, BacTiter-Glo luminescence, LB-PBS (AID 1144); details: 12 h, higher = more signal
# [4] = CREB reporter modulators without forskolin, primary screen, cell-based, PC12, CRE-LacZ reporter, unstimulated (AID 1145); details: no forskolin, luminescence, 4.5 h, higher = more signal, called active from +8 up or from −8 down
# [5] = CREB reporter modulators under forskolin, primary screen, cell-based, PC12, CRE-LacZ reporter, forskolin-stimulated (AID 1146); details: luminescence, 4.5 h, higher = more signal, called active from +8 up or from −8 down;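 also: PC12 cells with 6xCRE LacZ reporter stimulated by forskolin 10 µM; beta-galactosidase reporter signal reflecting CREB driven transcription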
# [6] = molecular target: Streptavidin (Streptomyces avidinii) (UniProt P22629); assay: streptavidin binders on small-molecule microarray, primary screen, artefact control for SMM compound annotation, biophysical, 635/667 nm fluorescence (AID 1147); details: streptavidin binding, higher = more signal;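 also: signal reflects streptavidin binding to arrayed compounds as a control protein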
# [7] = small-molecule binders of probe aInhba, primary screen, biochemical, small-molecule microarray, 635/667 nm fluorescence (AID 1148); details: higher = more signal;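 also: score merges 667nm spot fluorescence with signal-to-noise for antibody binding to printed compounds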
# Torsin-1A (Homo sapiens) [8] = molecular target: Torsin-1A (Homo sapiens) (UniProt O14656); assay: torsin A binders from cell lysate, primary screen, small-molecule microarray, wild-type, 635/667 nm (AID 1149); details: COS7 hTOR1A-WT lysate, 635 nm fluorescence, higher = more signal
# Torsin-1A (Homo sapiens) [9] = molecular target: Torsin-1A (Homo sapiens) (UniProt O14656); assay: small-molecule binders of mutant TOR1A in lysate, primary screen, cell lysate, small-molecule microarray, COS7 lysate, 635/667 nm fluorescence (AID 1150); details: COS7 hTOR1A mutant lysate, 635 nm fluorescence, higher = more signal;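 also: score pools 667 nm emission and signal to noise measuring lysate protein binding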
# [10] = tested on: Sonic hedgehog protein (Shh); assay: small-molecule binders of Shh protein, primary screen, biochemical, small-molecule microarray, 635/667 nm fluorescence (AID 1151); details: small-molecule microarray binding, 635 nm fluorescence; higher = more signal;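 also: Shh protein binding to compounds spotted on small-molecule microarray slides; score combines spot fluorescence intensity with signal-to-noise across triplicate slides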
# Sequence of Torsin-1A (Homo sapiens) (O14656 whole entry, looked up): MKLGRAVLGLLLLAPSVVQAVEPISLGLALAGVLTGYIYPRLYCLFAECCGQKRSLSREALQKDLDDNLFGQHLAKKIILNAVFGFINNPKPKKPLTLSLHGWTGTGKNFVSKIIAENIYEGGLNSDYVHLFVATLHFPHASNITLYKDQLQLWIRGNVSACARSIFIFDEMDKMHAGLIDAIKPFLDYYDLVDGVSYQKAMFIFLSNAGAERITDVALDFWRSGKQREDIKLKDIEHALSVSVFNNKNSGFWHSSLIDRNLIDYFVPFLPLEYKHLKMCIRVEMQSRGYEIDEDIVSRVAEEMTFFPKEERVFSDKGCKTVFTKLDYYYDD
# Sequence of Streptavidin (Streptomyces avidinii) (P22629 whole entry, looked up): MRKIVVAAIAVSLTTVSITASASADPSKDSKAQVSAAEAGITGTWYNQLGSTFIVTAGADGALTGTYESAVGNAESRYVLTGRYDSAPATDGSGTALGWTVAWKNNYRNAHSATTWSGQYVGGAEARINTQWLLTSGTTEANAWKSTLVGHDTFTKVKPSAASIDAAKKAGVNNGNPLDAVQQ
Compound,composite z-score [1],z-score [2],z-score [3],z-score [4],z-score [5],composite z-score [6],composite z-score [7],composite z-score (Torsin-1A (Homo sapiens) [8]),composite z-score (Torsin-1A (Homo sapiens) [9]),composite z-score [10]
CCc1cccc(NC(=O)O[C@H]2[C@H](OC(=O)Nc3ccccc3-c3ccccc3)[C@@H](OC(=O)Nc3ccccc3-c3ccccc3)[C@@H](OC)O[C@@H]2CO)c1,0.729,-6.04 (inactive),-0.0932 (inactive),-0.655 (inactive),-0.756 (inactive),0.751,-0.0087,1.19,1.64,0.203
C[C@H]1NC(=O)[C@@]23C(=O)N[C@@H](Cc4ccccc4)C2[C@H](C)[C@@]2(C)O[C@H]2C3/C=C/C/C=C\CNC(=O)[C@@H]2CCCN2C1=O (stereo not given in full),0.168,-0.0568 (inactive),-0.545 (inactive),1.03 (inactive),0.647 (inactive),0.301,-0.0589,0.396,-0.103,1.73
CC(=O)n1cc(C(O)C2C=CC3C(=O)N(c4ccccc4)C(=O)C3N2Nc2ccc([N+](=O)[O-])cc2)c2ccccc21 (stereo not given),0.199,-0.547 (inactive),-0.197 (inactive),-0.322 (inactive),-0.647 (inactive),0.808,-0.0371,-0.268,0.475,-0.0727
COc1ccc(/C=C/C=O)cc1,0.156,0.0307 (inactive),-0.577 (inactive),0.209 (inactive),0.561 (inactive),0.166,-0.102,-0.238,0.0564,1.6
CCOC(=O)C[C@H]1[C@H](OC(=O)c2ccc(C(=O)c3ccccc3)cc2)[C@@H](NC(=O)c2ccccc2)c2cc(OCCCO)ccc2N1C(=O)c1ccc2ccccc2n1,0.152,-0.0123 (inactive),0.0501 (inactive),3.66 (inactive),-0.712 (inactive),1.22,-0.0468,0.478,0.179,-0.25
COC(=O)[C@@]1(Cc2ccc(OC)cc2)[C@@H]2C(=CC(=O)[C@H]2CC(=O)C(=O)N2CCCC2)CN1C(=O)c1ccccc1,0.292,-1.76 (inactive),0.745 (inactive),-0.754 (inactive),0.0528 (inactive),0.571,0.0694,-0.234,0.31,-1.35
C=C(C(=O)CC[C@@H](OC(=O)c1cccnc1)c1ccccc1OCCO)C(C)C,-0.0008,-1.25 (inactive),-0.0644 (inactive),8.13 (active),1.17 (inactive),-0.405,-0.0112,0.784,0.962,1.37
CC(C)N1C(=O)[C@@]2(Cc3ccccc31)c1ccccc1C(=O)N(Cc1ccccc1Cl)[C@H]2c1ccc(CO)cc1,-0.515,-2.27 (inactive),-1.68 (inactive),0.389 (inactive),-0.389 (inactive),-0.136,-0.29,-1.47,-0.848,-1.25
C[N+](C)(C)CCCC[C@@H]1NC(=O)[C@H]2C[C@@H](C(=O)NCCCCCCNC(=O)CS)[C@@H](c3cccc(OCCO)c3)N2C1=O,-0.298,0.2 (inactive),-0.635 (inactive),-0.683 (inactive),0.0114 (inactive),-0.667,-0.21,-0.182,-0.14,-0.396
